Data published in the supplement of paper PMC9262897, “Low-cost anti-mycobacterial drug discovery using engineered E. coli” (Nature Communications, 2022).
Where a name gives a salt, the structure may show the parent alone. ± gives the standard deviation of the averaged measurements.

What was measured:
Assay in all cases: growth (OD600 after 10 h); higher = more growth (less inhibition)
[1] = system: E. coli TESEC Alr+ wild-type control; conditions: compound 0.1 mM; raw OD600 reference: median of DMSO wells 0.241, cell-free background 0.041
Description: (§1)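 TESEC Mtb Alr E. coli, or the Alr+ wild-type control, in 384-well plates with Prestwick library compounds at 0.1 mM and 1% DMSO, across arabinose induction levels of 1E3 to 1E7 nM. Growth is read as OD600 after 10 h at 37 °C in triplicate biological replicates.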

E. coli TESEC Mtb Alr [2] = conditions: compound 0.1 mM
Description: as §1

E. coli TESEC Mtb Asd = conditions: compound 0.1 mM
Description: (§2)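 TESEC E. coli strains in which the native enzyme is deleted and replaced by arabinose-inducible Mtb Asd, DapB, CysH or TrpD, each grown in its selective medium. Strains were screened against the Prestwick library at 0.1 mM and 1% DMSO in 384-well format at low and high arabinose induction. Growth is read as OD600 after 10 h in triplicate.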

E. coli TESEC Mtb DapB = conditions: compound 0.1 mM
Description: as §2

[3] = system: E. coli TESEC Alr+ wild-type control; conditions: compound 0.1 mM; raw OD600 reference: median of DMSO wells 0.49, cell-free background 0.052
Description: (§3)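 TESEC Mtb Alr E. coli (ΔaraC ΔtolC ΔentC Δalr ΔdadX, arabinose-inducible Mtb Alr) or the Alr+ wild-type control strain, grown in defined M9-fructose medium without D-alanine in 96-well plates with Prestwick library compounds at 0.1 mM and 1% DMSO. Low Alr induction is 0.1 µM arabinose and high induction is 10 mM arabinose.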

E. coli TESEC Mtb Alr [4] = conditions: compound 0.1 mM; remark: listed apart in the source
Description: as §3

[5] = arabinose 1000 nM, raw OD600 reference: median of DMSO wells 0.294, cell-free background 0.041
[6] = arabinose 10000 nM, raw OD600 reference: median of DMSO wells 0.264, cell-free background 0.041
[7] = arabinose 100000 nM, raw OD600 reference: median of DMSO wells 0.201, cell-free background 0.041
[8] = arabinose 1000000 nM, raw OD600 reference: median of DMSO wells 0.193, cell-free background 0.041
[9] = arabinose 10000000 nM, raw OD600 reference: median of DMSO wells 0.146, cell-free background 0.041
[10] = arabinose induction (level): High, raw OD600 reference: median of DMSO wells 0.331, cell-free background 0.041
[11] = arabinose induction (level): Low, raw OD600 reference: median of DMSO wells 0.417, cell-free background 0.041
[12] = arabinose induction (level): High, raw OD600 reference: median of DMSO wells […], cell-free background 0.041
[13] = arabinose induction (level): Low, raw OD600 reference: median of DMSO wells 0.227, cell-free background 0.041
[14] = arabinose 100 nM, raw OD600 reference: median of DMSO wells 0.413, cell-free background 0.052
[15] = arabinose 10000000 nM, raw OD600 reference: median of DMSO wells […], cell-free background 0.052

CC(=O)c1ccc2c(c1)N(CCCN(C)C)c1ccccc1S2 [Acetopromazine maleate salt]
growth [1]: 0.183 ± 0.0048
growth (E. coli TESEC Mtb Alr [2]; [5]): 0.228 ± 0.0028
growth (E. coli TESEC Mtb Alr [2]; [6]): 0.263 ± 0.016
growth (E. coli TESEC Mtb Alr [2]; [7]): 0.208 ± 0.023
growth (E. coli TESEC Mtb Alr [2]; [8]): 0.123 ± 0.0016
growth (E. coli TESEC Mtb Alr [2]; [9]): 0.152 ± 0.0028
growth (E. coli TESEC Mtb Asd; [10]): 0.214 ± 0.025
growth (E. coli TESEC Mtb Asd; [11]): 0.301 ± 0.033
growth (E. coli TESEC Mtb DapB; [12]): 0.188 ± 0.012
growth (E. coli TESEC Mtb DapB; [13]): 0.217 ± 0.021
growth [3]: 0.47 ± 0.012
growth (E. coli TESEC Mtb Alr [4]; [14]): 0.399 ± 0.011
growth (E. coli TESEC Mtb Alr [4]; [15]): 0.322 ± 0.015

CC1(C)S[C@@H]2[C@H](NC(=O)[C@H](C(=O)O)c3ccsc3)C(=O)N2[C@H]1C(=O)O [Ticarcillin sodium]
growth [1]: 0.256 ± 0.0056
growth (E. coli TESEC Mtb Alr [2]; [5]): 0.296 ± 0.0051
growth (E. coli TESEC Mtb Alr [2]; [6]): 0.28 ± 0.0035
growth (E. coli TESEC Mtb Alr [2]; [7]): 0.2 ± 0.031
growth (E. coli TESEC Mtb Alr [2]; [8]): 0.226 ± 0.0051
growth (E. coli TESEC Mtb Alr [2]; [9]): 0.142 ± 0.0031
growth (E. coli TESEC Mtb Asd; [10]): 0.331 ± 0.056
growth (E. coli TESEC Mtb Asd; [11]): 0.305 ± 0.0068
growth (E. coli TESEC Mtb DapB; [12]): 0.178 ± 0.0019
growth (E. coli TESEC Mtb DapB; [13]): 0.196 ± 0.019
growth [3]: 0.577 ± 0.095
growth (E. coli TESEC Mtb Alr [4]; [14]): 0.419 ± 0.0051
growth (E. coli TESEC Mtb Alr [4]; [15]): 0.354 ± 0.0093

CCOc1ccc(NC(C)=O)cc1 [Phenacetin]
growth [1]: 0.243 ± 0.0043
growth (E. coli TESEC Mtb Alr [2]; [5]): 0.2912 ± 0.0014
growth (E. coli TESEC Mtb Alr [2]; [6]): 0.27 ± 0.0042
growth (E. coli TESEC Mtb Alr [2]; [7]): 0.231 ± 0.028
growth (E. coli TESEC Mtb Alr [2]; [8]): 0.1828 ± 0.0017
growth (E. coli TESEC Mtb Alr [2]; [9]): 0.152 ± 0.0045
growth (E. coli TESEC Mtb Asd; [10]): 0.345 ± 0.083
growth (E. coli TESEC Mtb Asd; [11]): 0.413 ± 0.084
growth (E. coli TESEC Mtb DapB; [12]): 0.208 ± 0.019
growth (E. coli TESEC Mtb DapB; [13]): 0.224 ± 0.012
growth [3]: 0.506 ± 0.071
growth (E. coli TESEC Mtb Alr [4]; [14]): 0.411 ± 0.011
growth (E. coli TESEC Mtb Alr [4]; [15]): 0.329 ± 0.019

CN1CCN(c2c(F)cc3c(=O)c(C(=O)O)cn4c3c2SCC4)CC1 [Rufloxacin]
growth [1]: 0.04323 ± 0.00015
growth (E. coli TESEC Mtb Alr [2]; [5]): 0.0429 ± 0.001
growth (E. coli TESEC Mtb Alr [2]; [6]): 0.03973 ± 0.00031
growth (E. coli TESEC Mtb Alr [2]; [7]): 0.04207 ± 0.00031
growth (E. coli TESEC Mtb Alr [2]; [8]): 0.03957 ± 0.00025
growth (E. coli TESEC Mtb Alr [2]; [9]): 0.0429 ± 0.0015
growth (E. coli TESEC Mtb Asd; [10]): 0.04973 ± 0.00045
growth (E. coli TESEC Mtb Asd; [11]): 0.0499 ± 0.0012
growth (E. coli TESEC Mtb DapB; [12]): 0.0507 ± 0.00094
growth (E. coli TESEC Mtb DapB; [13]): 0.0509 ± 0.0014
growth [3]: 0.0549 ± 0.00072
growth (E. coli TESEC Mtb Alr [4]; [14]): 0.0582 ± 0.0019
growth (E. coli TESEC Mtb Alr [4]; [15]): 0.05197 ± 0.00051

CC(=O)Nc1c(I)c(C(=O)N[C@H]2C(O)O[C@H](CO)[C@@H](O)[C@@H]2O)c(I)c(N(C)C(C)=O)c1I (stereo partly specified) [Metrizamide]
growth [1]: 0.246 ± 0.014
growth (E. coli TESEC Mtb Alr [2]; [5]): 0.307 ± 0.014
growth (E. coli TESEC Mtb Alr [2]; [6]): 0.273 ± 0.0038
growth (E. coli TESEC Mtb Alr [2]; [7]): 0.238 ± 0.034
growth (E. coli TESEC Mtb Alr [2]; [8]): 0.188 ± 0.0051
growth (E. coli TESEC Mtb Alr [2]; [9]): 0.16 ± 0.0066
growth (E. coli TESEC Mtb Asd; [10]): 0.247 ± 0.017
growth (E. coli TESEC Mtb Asd; [11]): 0.352 ± 0.0067
growth (E. coli TESEC Mtb DapB; [12]): 0.218 ± 0.025
growth (E. coli TESEC Mtb DapB; [13]): 0.212 ± 0.013
growth [3]: 0.61 ± 0.014
growth (E. coli TESEC Mtb Alr [4]; [14]): 0.403 ± 0.012
growth (E. coli TESEC Mtb Alr [4]; [15]): 0.334 ± 0.011

CN1CCc2c(c3ccccc3n2Cc2ccccc2)C1 [Mebhydroline 1,5-naphtalenedisulfonate]
growth [1]: 0.175 ± 0.0028
growth (E. coli TESEC Mtb Alr [2]; [5]): 0.218 ± 0.0081
growth (E. coli TESEC Mtb Alr [2]; [6]): 0.267 ± 0.012
growth (E. coli TESEC Mtb Alr [2]; [7]): 0.199 ± 0.02
growth (E. coli TESEC Mtb Alr [2]; [8]): 0.133 ± 0.0032
growth (E. coli TESEC Mtb Alr [2]; [9]): 0.157 ± 0.005
growth (E. coli TESEC Mtb Asd; [10]): 0.179 ± 0.014
growth (E. coli TESEC Mtb Asd; [11]): 0.278 ± 0.055
growth (E. coli TESEC Mtb DapB; [12]): 0.187 ± 0.017
growth (E. coli TESEC Mtb DapB; [13]): 0.207 ± 0.0028
growth [3]: 0.4471 ± 0.0035
growth (E. coli TESEC Mtb Alr [4]; [14]): 0.404 ± 0.0065
growth (E. coli TESEC Mtb Alr [4]; [15]): 0.261 ± 0.034

CC(C[N+](C)(C)C)OC(N)=O (stereo unspecified) [Bethanechol chloride]
growth [1]: 0.24 ± 0.0039
growth (E. coli TESEC Mtb Alr [2]; [5]): 0.283 ± 0.0042
growth (E. coli TESEC Mtb Alr [2]; [6]): 0.28 ± 0.0036
growth (E. coli TESEC Mtb Alr [2]; [7]): 0.195 ± 0.014
growth (E. coli TESEC Mtb Alr [2]; [8]): 0.222 ± 0.021
growth (E. coli TESEC Mtb Alr [2]; [9]): 0.139 ± 0.0046
growth (E. coli TESEC Mtb Asd; [10]): 0.373 ± 0.07
growth (E. coli TESEC Mtb Asd; [11]): 0.381 ± 0.028
growth (E. coli TESEC Mtb DapB; [12]): 0.2 ± 0.024
growth (E. coli TESEC Mtb DapB; [13]): 0.242 ± 0.025
growth [3]: 0.603 ± 0.0074
growth (E. coli TESEC Mtb Alr [4]; [14]): 0.438 ± 0.0061
growth (E. coli TESEC Mtb Alr [4]; [15]): 0.349 ± 0.006
